{
  "source": "PubChem BioAssay (NCI)",
  "note": "This is part of a sample that, as a whole, favours compounds with a hit. Of some 83,000 tested, about 20% had one in any assay.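 Single-dose data. Exposure time 48 hours. Values below 10 considered active.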 Active and inactive are the calls of the source.",
  "data": [
    {"system": "MALME-3M melanoma", "assay": "NCI-60 one-dose screen, 48 h (100 = growth as untreated, 0 = no growth, -100 = all killed)", "conditions": "10 µM", "values": [
      {"smiles": "COc1ccc(/C=C/C(=O)c2ccc(NC(=O)CN3C(=O)NC(C)(c4ccccc4)C3=O)cc2)cc1", "note": "(stereo not drawn)", "growth": "90.5% (inactive)"},
      {"smiles": "Cc1ccc(C(C)C)cc1NC(=O)c1ccccc1O", "growth": "9.96% (active)"},
      {"smiles": "CC1(c2ccccc2)NC(=O)N(CC(=O)Nc2ccc(C(=O)/C=C/c3ccc(Br)cc3)cc2)C1=O", "note": "(stereo not drawn)", "growth": "72.9% (inactive)"},
      {"smiles": "C=C[C@@]12CN3CC[C@]1(O)[C@@](C(=O)OC)(CO2)c1[nH]c2ccccc2c1C3", "growth": "95.5% (inactive)"},
      {"smiles": "COc1ccc(/C=C/C(=O)c2ccc(S(=O)(=O)NCCNc3nc(Nc4ccc(F)cc4)nc(N(C)C)n3)cc2)cc1", "growth": "49.3% (inactive)"},
      {"smiles": "O=c1oc2ccccc2cc1-c1csc(N=Nc2c(O)[nH]c3ccc(Br)cc23)n1", "growth": "56.3% (inactive)"},
      {"smiles": "O=C(CSc1nnc(-c2c[nH]c3ccccc23)n1-c1ccccc1)Nc1ccc(C(=O)/C=C/c2ccccc2Cl)cc1", "growth": "64.6% (inactive)"},
      {"smiles": "O=C(NO)c1ccc(-c2nc3ccc4[nH]ncc4c3c3c2CCCC3)cc1", "growth": "-80.5% (active)"},
      {"smiles": "CS(=O)(=O)Nc1ccc(-c2ccc3c(c2)ncn3-c2ccc(NC(=O)Nc3ccc(Br)cc3)cc2)cc1", "growth": "-20.2% (active)"},
      {"smiles": "O=C(CS(=O)(=O)c1oc(-c2ccc(Cl)cc2)nc1S(=O)(=O)c1ccc(Cl)cc1)N1CCOCC1", "growth": "-71.3% (active)"},
      {"smiles": "COc1cc(-c2nc3cc(Cl)c(Cl)cc3[nH]2)ccc1OCc1nnc(-c2ccc(Br)cc2)o1", "growth": "-78.2% (active)"},
      {"smiles": "COc1cccc(C(N)=Nc2ccc(OCCCCCCn3cncn3)cc2)c1", "growth": "43.4% (inactive)"},
      {"smiles": "COc1cc2c3c(n(CCCn4ccnc4)c(=O)c2cc1OC)-c1nc2c(cc1C3=O)OCO2", "growth": "59.9% (inactive)"},
      {"smiles": "Cc1ccc(/C=C/C(=O)c2ccc(NC(=O)CSc3nnc(-c4c[nH]c5ccccc45)n3-c3ccccc3)cc2)cc1", "growth": "93.9% (inactive)"},
      {"smiles": "O=C(CSc1nnc(-c2ccc3nc(-c4ccccc4)[nH]c3c2)o1)Nc1ccc(Br)cc1", "growth": "5.76% (active)"},
      {"smiles": "O=C(CNc1nc(-c2ccccc2)cs1)Nc1ccccc1", "growth": "-61% (active)"},
      {"smiles": "O=C(/C=C/Nc1ccc(F)cc1F)c1ccc2c(c1)Nc1ccccc1S2", "growth": "66.1% (inactive)"},
      {"smiles": "COc1cc(Cn2c(C(F)(F)F)cc3c(Cl)ncnc32)ccn1", "growth": "71.2% (inactive)"},
      {"smiles": "COc1ccc(-c2cc(C(=O)N=Nc3c(O)[nH]c4ccc(F)cc34)c3ccccc3n2)cc1", "growth": "25.3% (inactive)"},
      {"smiles": "O=C(Nc1ccccc1)Nc1nc2ccccc2s1", "growth": "-10.2% (active)"},
      {"smiles": "O=C(CSc1nnc(-c2ccc3nc(-c4ccccc4)[nH]c3c2)o1)Nc1ccc(Cl)cc1", "growth": "44% (inactive)"},
      {"smiles": "CCOc1ccc(Nc2nc3ccccc3nc2Nc2ccc(OCC)cc2)cc1", "growth": "83.7% (inactive)"},
      {"smiles": "CNC(=O)c1cc(-c2ccc(NC(=O)Nc3ccc(C)cc3)cc2)nc2cccnc12", "growth": "109% (inactive)"},
      {"smiles": "NC(=Nc1ccc(OCCCCCCCCn2ccnn2)cc1)c1ccccc1", "growth": "45.1% (inactive)"},
      {"smiles": "Cc1ccc(C(=O)Nc2ccc(-n3c(C)nc4c(cnn4-c4ccccc4)c3=O)cc2)cc1", "growth": "67.7% (inactive)"},
      {"smiles": "COc1ccc(-c2cc(-c3cc(C(=O)c4ccccc4)n4ccc(C)cc34)nc(N)c2C#N)cc1", "growth": "50.8% (inactive)"},
      {"smiles": "C[C@H]1[C@H](C)CC[C@]2(COC(=O)CCC(=O)NCC#CCN3CCNCC3)CC[C@]3(C)C(=CC[C@@H]4[C@@]5(C)CCCNC(C)(C)[C@@H]5CC[C@]43C)[C@H]12", "growth": "-38.7% (active)"},
      {"smiles": "O=c1[nH]c2ccc(Cl)cc2cc1CSc1ccc(Nc2nccc(-c3ccc(Cl)cc3)n2)cc1", "growth": "57.5% (inactive)"},
      {"smiles": "COc1ccc(-c2cc(C(=O)N=Nc3c(O)[nH]c4ccccc34)c3ccccc3n2)cc1", "growth": "-54.6% (active)"},
      {"smiles": "COc1ccc(-c2nc(S(=O)(=O)c3ccc(C)cc3)c(S(=O)(=O)CC(=O)N(C)Cc3ccccc3)o2)cc1", "growth": "16.7% (inactive)"},
      {"smiles": "COc1ccc(C(C)=C(c2ccc(OCCCN(C)C)cc2)c2ccc(OCCCN(C)C)cc2)cc1", "growth": "-97% (active)"},
      {"smiles": "COc1cc2c3c(n(CCCNCCO)c(=O)c2cc1OC)-c1nc2c(cc1C3=O)OCO2", "growth": "46.7% (inactive)"},
      {"smiles": "c1ccc(C(=C(c2ccc(OCCN3CCCCC3)cc2)c2ccc(OCCN3CCCCC3)cc2)C2CCCC2)cc1", "growth": "-95.2% (active)"},
      {"smiles": "O=C(CSc1nnc(-c2c[nH]c3ccccc23)n1-c1ccccc1)Nc1ccc(C(=O)/C=C/c2ccc(Cl)cc2)cc1", "growth": "61.6% (inactive)"},
      {"smiles": "COc1cnc2c(c1)C(=O)c1c-2n(CCCNC(C)C)c(=O)c2cc(OC)c(OC)cc12", "growth": "88.7% (inactive)"},
      {"smiles": "COc1ccc(NC(=O)CSc2nnc(-c3ccc4nc(-c5ccc(Cl)cc5)[nH]c4c3)o2)cc1", "growth": "-81.7% (active)"},
      {"smiles": "CN(CCO)c1oc(-c2ccccc2)nc1[P+](c1ccccc1)(c1ccccc1)c1ccccc1", "growth": "-12% (active)"},
      {"smiles": "CN1CCc2c(sc3ncnc(N/N=C/c4ccc5ccccc5c4)c23)C1", "growth": "91.2% (inactive)"}
    ]}
  ]
}
